In the library only some 3.5% were active in any assay of this set; here they are far more common.
BoNT A protease: BoNT/A light chain protease inhibitors, primary screen, biochemical, flow cytometry, MLPCN library | Botulinum neurotoxin type A light chain protease (Clostridium botulinum A str. ATCC 3502) | multiplex microsphere protease substrate cleavage | inhibition, % at 10 µM | actives 0.17% (n = 360,000) | AID 588499, 2011; note: plate controls were buffer without enzyme for full effect and enzyme alone for no effect
Anthrax LF inh2: Bacillus anthracis LF protease inhibitors, primary screen, biochemical, multiplex microsphere, MLPCN library; multiplex microsphere protease cleavage assay; actives 0.12% (n = 360,000); Lethal factor (Bacillus anthracis), P15917; inhibition, % at 10 µM; note: plate controls were buffer without enzyme for full effect and enzyme alone for no effect
Target sequence (P15917 whole entry, looked up): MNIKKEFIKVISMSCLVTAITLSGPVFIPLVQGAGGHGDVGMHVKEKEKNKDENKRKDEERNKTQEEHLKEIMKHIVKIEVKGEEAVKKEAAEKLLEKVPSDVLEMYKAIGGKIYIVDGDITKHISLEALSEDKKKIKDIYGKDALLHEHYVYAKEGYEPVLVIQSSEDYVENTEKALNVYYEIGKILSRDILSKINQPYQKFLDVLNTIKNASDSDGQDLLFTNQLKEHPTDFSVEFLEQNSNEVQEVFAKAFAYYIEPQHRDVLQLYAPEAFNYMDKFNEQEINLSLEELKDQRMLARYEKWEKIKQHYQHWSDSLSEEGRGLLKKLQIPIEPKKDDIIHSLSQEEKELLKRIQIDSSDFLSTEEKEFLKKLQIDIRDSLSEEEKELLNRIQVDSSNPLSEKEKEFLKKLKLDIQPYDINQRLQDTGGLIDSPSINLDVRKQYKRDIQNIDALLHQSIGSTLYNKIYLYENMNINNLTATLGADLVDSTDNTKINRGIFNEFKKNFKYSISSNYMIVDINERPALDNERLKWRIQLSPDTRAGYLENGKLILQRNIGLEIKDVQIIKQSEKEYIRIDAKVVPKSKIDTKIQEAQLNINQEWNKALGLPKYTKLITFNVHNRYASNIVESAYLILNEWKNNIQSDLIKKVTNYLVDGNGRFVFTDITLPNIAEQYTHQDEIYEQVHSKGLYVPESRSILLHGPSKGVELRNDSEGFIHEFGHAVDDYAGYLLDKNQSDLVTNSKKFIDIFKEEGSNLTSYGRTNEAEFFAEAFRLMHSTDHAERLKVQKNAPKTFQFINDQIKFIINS
Autofluor counter: flagged as autofluorescent in microsphere protease counterscreen. compound autofluorescence counterscreen, microsphere flow cytometry; hits give high values. fluorescence intensity (concentration not given with the values). actives 3.1% (n = 360,000). AID 624483; in the data active = fluorescence intensity above about 16000; inconclusive = no clear call, values can overlap the other calls
BoNT-F LC inh: BoNT/F light chain protease inhibitors, primary screen, biochemical, flow cytometry, MLPCN library; Botulinum neurotoxin type F light chain protease (Clostridium botulinum); Multiplex microsphere protease cleavage assay; inhibition, % at 10 µM; actives 0.22% (n = 360,000); AID 588497, 2011; in the data active = inhibition above about 35%, passing the limit was not always enough; inconclusive = no clear call, values can overlap the other calls; note: plate controls were buffer without enzyme for full effect and enzyme alone for no effect
An asterisk follows results filed as active; u = inconclusive. Cut-off read from the data, not from the text of the source, unless noted: active = inhibition above about 30%; inconclusive = no clear call, values can overlap the other calls; inactive = below that.

SMILES	BoNT A protease	Anthrax LF inh2	Autofluor counter	BoNT-F LC inh
CC(=O)N(Cc1ccco1)C1(C(=O)NC2CCCC2)CCCCC1	1	1	8295	-4
CCOC(=O)C1CCN(C(=O)c2cn(CCOC)c(=O)c3c2c2ccccc2n3C)CC1	0	-6	23452*	-1
O=C(O)C1(c2ccccc2)CCN(S(=O)(=O)c2ccc(F)c(F)c2)CC1	0	0	3952	-13
OCCN(Cc1ccccc1)Cc1ccc(F)c(F)c1	1	0	20266*	3
CCOC(=O)c1nc(C)n(-c2cc(Cl)ccc2Cl)n1	1	-1	19905*	2
COc1cc(C(=O)N(Cc2ccccn2)CC2CCCO2)cc(OC)c1OC (centres undefined)	3	1	21493*	5
O=C1CC(N2CCN(c3ccccn3)CC2)C(=O)N1c1ccc(F)cc1 (centres undefined)	-1	-10	3392	-4
O=C(NCCN1CCN(C(=O)c2cccs2)CC1)c1cccs1	0	0	22034*	0
CCc1cc(=O)oc2c(C)c(OC(C)C(=O)NCCCn3ccnc3)ccc12 (centres undefined)	6	10	4970	5
Cc1ccc(/C=N\Nc2cn[nH]c(=O)c2Cl)cc1	1	-1	23558*	-5
C[C@@H]1CN([C@H](C)CO)C(=O)CCCn2cc(nn2)CO[C@H]1CN(C)S(=O)(=O)c1ccccc1C#N	0	2	3404	-5
COC(=O)CN1C(=O)C(C)(C)Oc2ccc(C(=O)NC3CC3)cc21	u	0	22838*	-3
Cc1ccc(NC(=O)N/C=C/c2ccco2)cc1	1	-1	22171*	4
CCOc1ccc(S(=O)(=O)N2CN(c3cccc(C(C)=O)c3)c3nc4ccccc4nc32)cc1	0	-1	2981	-7
Cc1ccc(NC(=O)CSc2nc3ccccc3c3nc4ccccc4n23)cc1	0	0	19179*	1
O=C(Cc1cccc(F)c1F)NC1CCCN(Cc2ccc(Cl)cc2)C1 (centres undefined)	-5	-10	4640	-25
CN(C)CCN(C)C1CN(Cc2ccccc2)S(=O)(=O)C1 (centres undefined)	0	-4	6032	-12
O=C(NCc1ccccc1)N[C@@H](Cc1ccccc1)C(=O)O	u	-3	16799*	-5
COc1cc(CC(=O)OCC(=O)Nc2ccc3c(c2)OCCO3)cc(OC)c1OC	0	0	2215	-4
Cc1ccc(-c2cnc(N)n2C)cc1C	-2	-5	23519*	-6
O=C(NCc1ccc(F)cc1)c1cc(C2CCCN(C(=O)c3ccc4c(c3)CCO4)C2)on1 (centres undefined)	-1	-9	3690	-17
CCCC1C(C(=O)OCC)=C(C)NC(C)=C1C(=O)OCC	0	-1	5086	-24
O=C(CC(c1ccco1)S(=O)(=O)c1ccccc1)c1ccc(F)cc1 (centres undefined)	3	-4	22035*	4
COc1cccc(-n2c(C)cc(/C=C3\C(=N)N4N=C(CC(=O)N5CCOCC5)SC4=NC3=O)c2C)c1	0	0	5698	2
CC(C)C[C@H]1CN(CCCC[C@@H]2CNC(=O)C(=O)N2CC2CCCCC2)C(=O)C(=O)N1Cc1ccccc1	0	-6	5546	-7
SMILES	BoNT A protease	Anthrax LF inh2	Autofluor counter	BoNT-F LC inh
Cc1cc(NC(=O)CSc2nc3ccsc3c(=O)n2Cc2ccccn2)n[nH]1	0	-4	16535*	1
COc1ccccc1CNC(=O)CCNS(=O)(=O)c1ccc2c(c1)CC(C)N2C(C)=O (centres undefined)	-1	-3	5622	-8
CCOC(=O)CSCC(=O)Nc1cc(C)ccc1C	-9	-2	26149*	-10
COCCN1C[C@@H](CO)O[C@@H](n2cnc3c(NC(C)C)ncnc32)C1	0	0	3342	1
CCOC(=O)N1CCN(C(=O)CN(C2CCCCC2)S(=O)(=O)c2ccc(Cl)cc2)CC1	1	-1	22589*	1
COc1ccc(N(C(=O)C(C)C)S(=O)(=O)c2ccc3c(c2)n(C)c(=O)n3C)cc1	0	2	2869	1
Cc1c(Cl)cccc1NC(=O)CC(C(=O)O)C1CCCO1 (centres undefined)	1	-3	22699*	0
CC(=O)Nc1c(O)nc(SCC(=O)Nc2sc3c(c2C#N)CCCCCC3)[nH]c1=O	3	-4	19485*	2
O=C(CN1C(=O)c2ccccc2S1(=O)=O)N1CCOCC1	10	-8	20391*	9
COc1cc2nc(C)sc2cc1SC	1	2	9335	10
NC(=O)CC1NC(=O)c2ccccc21 (centres undefined)	0	2	23615*	2
CCOC(=O)C1C(=O)C=C(/C=C/c2ccccc2)CC1c1ccc(Cl)cc1 (centres undefined)	u	-4	16539*	-4
Cn1c(CN2CCCC2)c(C#N)c2ccccc21	-1	-3	2676	-4
Cc1ccccc1OCc1nc2ccccc2[nH]1	-2	-8	4674	-7
O=C(c1cccs1)N1C[C@H](O)[C@@H](n2cc(C3CC3)nn2)C[C@@H]1c1ccccc1	0	-9	3830	1
COc1cc2nc(C3CCC3)n(NC(=O)c3ccco3)c(=O)c2cc1OC	-1	-2	4252	-14
CC(=O)Nc1ccc(NC(=O)CN2CCN(c3cccc(C(F)(F)F)c3)CC2)cc1	0	-2	2572	-8
CC1CCCC(C)N1C(=O)C1CC(c2ccc(F)cc2)=NO1 (centres undefined)	-3	0	17330*	-4
COc1ccc(CCn2c(=N)c(C(=O)NCc3ccco3)cc3c(=O)n4ccccc4nc32)cc1	2	4	22951*	2
CCOc1ccc(C(=O)Nc2ccccc2-c2ccccc2)cc1Cl	6	-7	17980*	6
CCOC(=O)N1CCN(CCC(=O)Nc2cc(C)ccc2C)CC1	2	-14	3437	9
C=CCc1cccc(CNc2c(C)n(C)n(-c3ccccc3)c2=O)c1O	0	-3	16249*	-3
Cc1cccc(OCc2nnc(N)s2)c1	u	-4	24413*	-3
CCOc1ccccc1N1CCN(C(=O)c2cc[n+]([O-])cc2)CC1	1	0	5032	13
Cc1cc(NC(=O)C2CCCCC2C(=O)O)ccc1NC(=O)c1ccccc1 (centres undefined)	1	0	5663	4
SMILES	BoNT A protease	Anthrax LF inh2	Autofluor counter	BoNT-F LC inh
CCOC(=O)c1cn(CC)c2ccc(S(=O)(=O)N3CC(C)CC(C)C3)cc2c1=O (centres undefined)	-1	1	16593*	-1
O=C(NCc1ccncc1)/C(=C/c1cccc([N+](=O)[O-])c1)NC(=O)c1ccccc1	4	5	4033	38*
CCC(=O)Nc1ccccc1C(=O)OCc1ccc(C(=O)c2ccccc2)cc1	8	-13	20219*	9
O=C(/C=C/c1ccccc1)CC(O)(c1ccccc1)C(F)(F)C(F)F (centres undefined)	-1	6	5535	-5
COc1cc([N+](=O)[O-])cc(CN2CCCCC2)c1O	u	-4	16919*	-4
O=C(Cn1nc(C(F)(F)F)c2c1CCCC2)NC1CCCC1	-1	-2	23402*	-3
Cc1noc(C)c1C(=O)N1CCC2(CC1)OCCO2	-2	-1	20724*	-2
COc1ccccc1OCC(O)CN1CCN(C(=O)c2ccccc2)CC1 (centres undefined)	0	20	3229	9
CC(C)Cn1c(-c2csc3c2CCCC3)n[nH]c1=S	-3	-7	17069*	-8
CCCN(CCC)C(=O)c1oc2ccccc2c1NC(=O)Cc1cccc(OC)c1	1	-1	2803	-17
COc1ccc(S(=O)(=O)N2CCC3CC2c2c(-c4ccc(C(F)(F)F)cc4)cccc23)cc1 (centres undefined)	-1	6	5492	5

Source: PubChem (NMMLSC)
